Assay results: PubChem BioAssay AID1159580 (chemical genetic matrix, 2015)
“And” between values parts separate entries of the source, which are not always exact repeats. Equal entries are not always repeated. The whole screen tested about 5,500 compounds, of which about 2,000 (36%) were called active. Roughly 18% stayed inconclusive and do not appear here. No stated cut-off is given here; in the data, active means normalized growth mostly below about 0.91 (no sharp cut-off); inconclusive means no clear call, values can overlap the other calls; inactive means mostly above about 0.92. This is one part of the list.

Test: chemical genetic growth profiling, strain panel (AID 1159580);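 further: tested at 20 µM; growth read once vehicle control cultures reached saturation at 30 °C; 1 = growth at the plate median or of vehicle wells; lower values mean less growth of the strain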
Details: S. cerevisiae deletion strains, growth OD

Measured: normalized growth

CS(=O)(=O)Nc1ccc([N+](=O)[O-])cc1Oc1ccccc1
inactive: locus YAL013W, strain DEP1, active compounds read low 0.986 and 1 | locus YAL021C, strain ccr4, active compounds read low 0.991 | locus YAL026C, strain drs2, active compounds read low 0.991 | locus YAL030W, strain snc1, active compounds read low 1 | locus YAL040C, strain CLN3, active compounds read low 1 | locus YBL061C, strain skt5, active compounds read low 0.994 | locus YBR009C, strain hhf1, active compounds read low 0.971 | locus YBR021W, strain FUR4, active compounds read low 0.994 | locus YBR023C, strain chs3, active compounds read low 0.984 | locus YBR171W, strain sec66, active compounds read low 0.988 | locus YBR229C, strain ROT2, active compounds read low 0.958 | locus YBR231C, strain swc5, active compounds read low 0.993 | locus YBR279W, strain paf1, active compounds read low 0.994 | locus YCL011C, strain gbp2, active compounds read low 0.996 | locus YCL016C, strain dcc1, active compounds read low 0.997 | locus YCL029C, strain bik1, active compounds read low 0.97 | locus YCL061C, strain MRC1 (second series), active compounds read low 1.01 | locus YCL061C, strain MRC1, active compounds read low 1 | locus YCL069W, strain vba3, active compounds read low 0.997 | locus YCR088W, strain abp1, active compounds read low 0.999 | locus YDL005C, strain med2, active compounds read low 0.991 | locus YDL035C, strain GPR1, active compounds read low 0.976 | locus YDL040C, strain nat1, active compounds read low 0.985 | locus YDL074C, strain BRE1, active compounds read low 0.944 | locus YDL101C, strain DUN1, active compounds read low 0.964 | locus YDL134C, strain PPH21, active compounds read low 0.999 | locus YDL185W, strain tfp1, active compounds read low 0.971 | locus YDL192W, strain arf1, active compounds read low 0.966 | locus YDR001C, strain nth1, active compounds read low 0.993 | locus YDR069C, strain doa4, active compounds read low 1.02 | locus YDR101C, strain arx1, active compounds read low 0.98 | locus YDR137W, strain rgp1, active compounds read low 0.857 | locus YDR150W, strain NUM1, active compounds read low 0.983 and 1.02 | locus YDR159W, strain sac3, active compounds read low 0.977 | locus YDR162C, strain NBP2, active compounds read low 0.979 | locus YDR195W, strain ref2 1.01 | locus YDR297W, strain sur2, active compounds read low 0.991 | locus YDR318W, strain mcm21, active compounds read low 0.991 | locus YDR334W, strain swr1, active compounds read low 1 | locus YDR335W, strain msn5, active compounds read low 0.993 | locus YDR363W, strain ESC2, active compounds read low 0.994 | locus YDR388W, active compounds read low 0.977 | locus YDR392W, strain spt3, active compounds read low 0.904 | locus YDR502C, strain sam2, active compounds read low 0.943 | locus YEL003W, strain gim4, active compounds read low 0.999 | locus YEL037C, strain rad23, active compounds read low 0.995 | locus YEL061C, strain CIN8 (second series), active compounds read low 0.988 | locus YEL061C, strain CIN8, active compounds read low 0.979 | locus YER002W, strain NOP16, active compounds read low 0.997 | locus YER015W, strain faa2, active compounds read low 0.994 | locus YER016W, strain bim1, active compounds read low 0.991 | locus YER110C, active compounds read low 0.986 | locus YER111C, strain swi4, active compounds read low 0.978 | locus YER155C, strain BEM2 (second series), active compounds read low 0.991 | locus YER155C, strain BEM2, active compounds read low 1 | locus YER167W, strain BCK2, active compounds read low 1 | locus YFR010W, strain ubp6, active compounds read low 1 | locus YGL078C, strain dbp3, active compounds read low 0.978 | locus YGL086W, strain mad1, active compounds read low 0.969 | locus YGL167C, strain pmr1, active compounds read low 0.988 | locus YGL173C, strain kem1, active compounds read low 0.995 | locus YGL227W, strain vid30, active compounds read low 0.997 | locus YGL240W, strain doc1, active compounds read low 0.995 | locus YGL248W, strain PDE1, active compounds read low 0.946 | locus YGL253W, strain hxk2, active compounds read low 1.01 | locus YGR078C, strain PAC10, active compounds read low 0.96 and 1.02 | locus YGR135W, strain pre9, active compounds read low 1.02 | locus YGR229C, strain SMI1, active compounds read low 0.971 | locus YGR252W, strain gcn5, active compounds read low 0.92 | locus YHR013C, strain ard1, active compounds read low 0.967 | locus YHR027C, strain rpn1, active compounds read low 0.995 | locus YHR030C, strain SLT2, active compounds read low 0.995 and 1.02 | locus YHR079C, strain IRE1 (second series), active compounds read low 0.977 | locus YHR079C, strain IRE1, active compounds read low 1.04 | locus YHR094C, strain hxt1, active compounds read low 0.98 | locus YHR129C, strain ARP1, active compounds read low 0.987 | locus YHR142W, strain chs7, active compounds read low 0.991 | locus YHR200W, strain rpn10, active compounds read low 0.972 | locus YIL066C, strain RNR3, active compounds read low 0.964 | locus YIL073C, strain SPO22, active compounds read low 0.969 | locus YIL125W, strain kgd1, active compounds read low 0.98 | locus YIR030C, strain dcg1, active compounds read low 0.976 | locus YJL092W, strain hpr5, active compounds read low 0.997 | locus YJL095W, strain BCK1 (second series), active compounds read low 0.993 | locus YJL095W, strain BCK1, active compounds read low 0.956 and 1.04 | locus YJL115W, strain asf1, active compounds read low 0.999 | locus YJL129C, strain trk1, active compounds read low 0.979 | locus YJL134W, strain LCB3, active compounds read low 0.991 | locus YJL154C, strain vps35, active compounds read low 0.992 | locus YJL164C, strain tpk1, active compounds read low 0.992 | locus YJL166W, strain qcr8, active compounds read low 0.997 | locus YJL168C, strain set2, active compounds read low 0.98 | locus YJL187C, strain SWE1 (second series), active compounds read low 0.949 | locus YJL187C, strain SWE1, active compounds read low 0.996 | locus YJR043C, strain POL32, active compounds read low 0.911
